# Assay results published in PubChem BioAssay AID1851 (National Center for Advancing Translational Sciences (NCATS), 2009).
# About 5,700 (36%) of roughly 16,000 compounds were called active. About 24% were inconclusive and are not listed. The list shows a part of the results. Unmarked numbers belong to inactive results. Calls come from the whole dose curve; as a rule, active = well fitted curve in the direction sought with a large enough effect; inconclusive = small, poorly fitted or top-dose-only effect, or effect the other way; inactive = no such curve, though single readings can be large or run the other way.
# Target: Cytochrome P450 1A2 (Homo sapiens) (UniProt P05177)
# Test: Cytochrome panel assay with activity outcomes
# Settings: recombinant CYP, pro-luciferin dealkylation, luminescence, p450-cyp1a2; series mostly up to 57.1 µM
# Protocol: The P450 gene superfamily is involved in the metabolism and clearance of xenobiotics. This assay used various human CYP P450 isozymes to measure the dealkylation of various pro-luciferin substrates to luciferin. The luciferin is then measured by luminescence after the addition of a luciferase detection reagent. Pro-luciferin substrate concentration in the assay was equal to its KM for its CYP P450 isozyme. Inhibitors and some substrates limit the production of luciferin, and decrease measured luminescence.
# NCGC Assay Protocol Summary:
# 1, Reagent, 2 uL, Isozyme and Pro-Luciferin
# 2, Library compounds, 23 nl, 40 uM to 0.24 nM dilution series
# 3, Controls, 23 nl, Isozyme specific inhibitor
# 4, Reagent, 2 uL, NADPH regeneration solution
# 5, Incubation time, 60 min, Isozyme specific temperature
# 6, Reagent, 4ul, Detection reagent
# 7, Incubation time, 20 min, Isozyme specific temperature
# 8, Detection, 1 sec, ViewLux luminescent read
# The luciferase-based P450-GloTM Screening Systems were obtained from Promega (Madison, WI) for CYP 1A2 (V9770), CYP 2C9 (V9790), CYP2 C19 (V9880), CYP 2D6 (V9890), and CYP 3A4 Luciferin-PPXE (V9910) and were adapted for 1,536-well microplates and an automated protocol. The control compounds furafylline for 1A2 (F124), sulfaphenazole for CYP 2C9 (S0758), ketoconazole for CYP 2C19 (K1003), quinidine for 2D6 (Q3625), and ketoconazole for 3A4 (K1003) were purchased from Sigma Aldrich (St. Louis, MO). Recombinant P450 enzymes were obtained from baculovirus constructs expressed in insect cells (BD/Gentest).
# Medium-binding white solid Kalypsys plates used. Mixtures kept on ice. 1A2: 10 nM 1A2, 100 uM Luc-ME, 100 mM KPO4; 2C9: 10 nM 2C9, 100 uM Luc-H, 25 mM KPO4; 2C19: 5 nM 2C19, 10 uM Luc-H EGE, 50 mM KPO4; 2D6: 5 nM 2D6, 30 uM Luc-ME EGE, 100 mM KPO4; 3A4: 10 nM, 25 uM Luc-PPXE. All amounts are reflected in their final concentration, working concentration is 2x.
# NADPH regeneration solution: 1.3 mM NADP+, 3.3 mM glucose-6-phosphate, 3.3 mM MgCl2, 0.4 U/mL glucose-6-phosphate dehydrogenase for all isozymes, 200 mM KPO4 for 3A4. Mixture prepared at RT but kept on ice during automated run.
# RT incubation in auxilliary plate hotel for 1A2, 2D6, and 3A4; 37C for 2C9 and 2C19.
# Keywords: P450, CYP1A2, CYP2C19, CYP2C9, CYP2D6, CYP3A4, Luciferase, MLSMR, MLSCN, NIH Roadmap, qHTS, NCGC
# % is set by controls: 0 for no effect and ±100 for the full control effect.
# Chain of Cytochrome P450 1A2 (Homo sapiens) (P05177 whole entry, looked up): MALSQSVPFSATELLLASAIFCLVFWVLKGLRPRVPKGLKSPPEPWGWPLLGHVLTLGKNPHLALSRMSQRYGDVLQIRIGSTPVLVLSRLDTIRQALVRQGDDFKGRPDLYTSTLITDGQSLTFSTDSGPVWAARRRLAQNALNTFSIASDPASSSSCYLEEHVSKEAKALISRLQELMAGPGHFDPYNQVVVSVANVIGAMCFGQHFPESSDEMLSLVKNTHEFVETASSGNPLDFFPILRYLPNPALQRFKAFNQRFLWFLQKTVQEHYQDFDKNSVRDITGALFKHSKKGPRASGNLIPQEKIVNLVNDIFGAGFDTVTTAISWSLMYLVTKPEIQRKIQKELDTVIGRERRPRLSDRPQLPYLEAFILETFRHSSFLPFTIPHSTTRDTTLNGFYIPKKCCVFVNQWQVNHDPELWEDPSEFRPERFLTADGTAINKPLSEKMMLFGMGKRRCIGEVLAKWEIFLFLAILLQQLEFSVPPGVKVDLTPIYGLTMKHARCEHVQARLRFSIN
SMILES,AC50,"activity, negative = inhibition"
NCC[Se][Se]CCN,3.16 µM (active),
COc1cc2c(cc1OC)[C@@]13CCN4CC5=CCO[C@H](CC(=O)O)[C@@H]([C@H]1N2)[C@H]5C[C@H]43,,-21.3% [at 11.4 µM]
CC(C)C[C@H]1C(=O)N2CCC[C@@H]2[C@]2(O)O[C@](NC(=O)[C@H]3C=C4c5cccc6[nH]c(Br)c(c56)C[C@H]4N(C)C3)(C(C)C)C(=O)N12,inactive,
C[C@H](N)[C@H](O)c1ccc(O)c(O)c1,inactive,
NCCc1c[nH]c2ccc(OC(=O)C(=O)O)cc12,2.51 µM (active),
C[C@@]12CC[C@H](O[C@@H]3O[C@H](CO)[C@@H](O)[C@H](O)[C@@H]3O)C[C@@H]1CC[C@H]1[C@H]2CC[C@@]2(C)[C@@H](C3=CCOC3=O)CC[C@]12O,,-11.7% [at 11.4 µM]
C=C1[C@@H]2C[C@@]3([C@H]1O)[C@H]1C[C@@H]4[C@@]5(C)CC[C@H](O)[C@]4([C@H]1N(CC)C5)[C@H]3C[C@H]2O,inactive,
CP(=O)(O)CCCN,inactive,
CC(C)[C@@H](C)/C=C\[C@@H](C)[C@@H]1CC[C@H]2C3=CC=C4C[C@@H](O)CC[C@]4(C)[C@H]3CC[C@]21C,,-8.17% [at 11.4 µM]
COc1ccc(Cl)cc1NC(=O)NCCCl,2.82 µM (active),
CC[n+]1c(/C=C/N(C)c2ccccc2)sc2ccc(Cl)cc21,4.47 µM (active),
CCC(=O)O[C@H]1CC[C@H]2[C@@H]3CCC4=CC(=O)CC[C@]4(C)[C@H]3CC[C@]12C,,-18% [at 25.6 µM]
C/C(=N\OC(=O)NC(C)C)c1sc(-c2ccccc2)nc1C,2 µM (active),
C[C@@]12C(=O)OC(=O)[C@@]1(C)[C@H]1CC[C@@H]2O1,inactive,
c1cnc(N2CCC3(CCNCC3)CC2)nc1,inactive,
CC[N+](CC)(CC)CCOc1cccc(OCC[N+](CC)(CC)CC)c1OCC[N+](CC)(CC)CC,inactive,
C[C@@H]1O[C@H](O[C@@H]2C=C3CC[C@H]4[C@@H](CC[C@]5(C)[C@@H](c6ccc(=O)oc6)CC[C@]45O)[C@@]3(C)CC2)[C@@H](O)[C@H](O)[C@@H]1O,inactive,
CCOc1ccc(C2C(C#N)=C(N)Oc3c2c(=O)oc2ccccc32)cc1 (stereo not given),5.01 µM (active),
CC(=O)O[C@H]1CC[C@@]2(C)[C@@H](CC[C@H]3[C@H]2CC(=O)[C@@]2(C)[C@@H]3C[C@H]3CC(C)=CC(=O)[C@H]32)C1,,-8.97% [at 2.29 µM]
C[C@]12CC[C@H](O)CC1=CC[C@@H]1[C@H]2CC[C@]2(C)C(=O)CC[C@H]12,inactive,
C[N+]1(C)CCN(c2ccccc2)CC1,inactive,
O=C(C1CC(=O)N(C2CCCC2)C1)N1CCC2(CC1)OCCO2 (stereo not given),inactive,
CN1[C@@H](C[C@@H](O)c2ccccc2)CCC[C@@H]1C[C@H](O)c1ccccc1,5.01 µM (active),

SMILES,AC50,"activity, negative = inhibition"
COCCNC(=S)N1C2CCC1CC(NC(=O)NC13CC4CC(CC(C4)C1)C3)C2 (stereo not given),inactive,
Clc1cccc(N2CCNCC2)c1,15.8 µM (active),
CCn1c(O)c(C(c2ccccn2)c2c(O)n(CC)c(=S)[nH]c2=O)c(=O)[nH]c1=S,inactive,
c1ccc2c(N3CCNCC3)cccc2c1,10 µM (active),
CCN1C[C@@]2(COC)CC[C@H](OC)[C@]34[C@@H]1[C@]1(OCO[C@@]15C[C@@H](OC)C1C[C@H]3[C@H]5[C@@H]1OC)[C@H](O)[C@@H]24,inactive,
CCCCn1c(O)c(C=NCCN2CCCCC2)c(=O)[nH]c1=O,inactive,
Cn1c(=O)c2[nH]cnc2n(C)c1=O.[CH2-][C@H](Cc1cccc2cc(C(=O)O)c(=O)oc12)OC.[Hg].[OH-],,-15.3% [at 11.4 µM]
CC(C)Oc1cccnc1N(C)C1CCN(Cc2ccccc2)CC1,inactive,
CCCCn1c(O)c(C(CC)=Nc2ccc(OC)cc2OC)c(=O)[nH]c1=O,12.6 µM (active),
Cc1ccc(S(=O)(=O)NCC2CCC(C(=O)N3CCC4(CC3)OCCO4)CC2)cc1 (stereo not given),inactive,
COc1cc(N)c(Cl)cc1C(=O)N[C@@H]1CN2CCC1CC2,inactive,
Cc1ncc([N+](=O)[O-])n1CCN=[N+]=[N-],,-9.71% [at 11.4 µM]
CC(C)C(=O)Nc1ccc([N+](=O)[O-])c(C(F)(F)F)c1,0.316 µM (active),
Cc1cc[c]([Sb]2[O][C@H]([C@H](O)[C@H](O)C(=O)O)[C@@H](CO)[O]2)cc1,,-11.9% [at 11.4 µM]
CC(=NCc1ccco1)c1c(O)n(-c2ccccc2)c(=O)[nH]c1=O,22.4 µM (active),
C[C@@H]1O[C@H]1P(=O)(O)O,inactive,
CCN(CC)CCO[C@H]1CC[C@@]2(C)C(=CC[C@@H]3[C@H]2CC[C@]2(C)C(=O)CC[C@H]32)C1,inactive,
CC(C)c1c(CN(C)[C@@H](C)Cc2ccccc2)n(C)n(-c2ccccc2)c1=O,inactive,
COC(=O)[C@@H]1[C@@H](O)[C@@]2(O)c3c(OC)cc(OC)cc3O[C@@]2(c2ccc(OC)cc2)[C@H]1c1ccccc1,,-2.88% [at 11.4 µM]
CC(C)NC(=O)N1CCC2(CC1)CCN(C(=O)Oc1ccccc1)CC2,inactive,
NCCCNCCSP(=O)(O)O,inactive,
CC[N+](C)(C)c1cccc(O)c1,inactive,
